Out of some 2,000 compounds screened, about 100 (5%) were called active. Rule as the data show it: active = z-score above about 2; inactive = the rest. The sample as a whole holds a higher share of actives than the screen did. Positions of bridges follow the written chain, without caps; N, C: chain ends. Non-standard residues stand in square brackets, D forms with d. Residues, ends and D or L forms follow the SMILES beside them. hArg = N=C(N)NCCCC[CH](N)C(=O)O; Mpa = O=C(O)CCS
Assay: supercomplex reporter luminescence per Hoechst cell count – Hoechst nuclei count (AID 1645838);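 also: control cybrid cells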;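 as to z-score: higher means more mitochondrial supercomplex formation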
Conditions: Cells, luminescence/Hoechst cell count ratio; for z-score: stronger effect = higher value; for cell count: measured here: cell number, Hoechst nuclei count
[1] = library stock concentration (final well concentration not given) 80 uM
[2] = library stock concentration (final well concentration not given) 400 uM
[3] = library stock concentration (final well concentration not given) 2 mM
[4] = library stock concentration (final well concentration not given) 10 mM
[5] = library stock concentration (final well concentration not given) 46 uM
[6] = library stock concentration (final well concentration not given) 278 uM
[7] = library stock concentration (final well concentration not given) 1.67 mM

Question: For `O=C(O)CCC/C=C\C[C@@H]1[C@@H](/C=C/[C@@H](O)C2CCCCC2)[C@H](O)C[C@@H]1O`, which z-score is on record?
Answer: -0.293 (inactive)

Question: What about the cell count of the same molecule?
Answer: 5180

Question: Which z-score does the source give for `O=C1C[C@@H]2[C@@H](/C=C/[C@@H](O)COc3cccc(C(F)(F)F)c3)[C@H](O)C[C@@H]2O1` here?
Answer: 0.782 (inactive)

Question: What about the cell count of the same molecule?
Answer: 5240

Question: For `COc1cc(N2CCC(N3CCN(C)CC3)CC2)ccc1Nc1ncc(Cl)c(Nc2ccccc2S(=O)(=O)C(C)C)n1`, which outcome (library stock 10 mM) is on record?
Answer: inactive; censored for cell count

Question: What about the z-score [1] of the same molecule?
Answer: 0.0842 (inactive)

Question: And the z-score [2]?
Answer: 0.241 (inactive)

Question: And the z-score [3]?
Answer: 1.15 (inactive)

Question: What about the cell count [1] of the same molecule?
Answer: 4260

Question: What about the cell count [2] of the same molecule?
Answer: 4220

Question: What about the cell count [3] of the same molecule?
Answer: 3560

Question: For `CNC(=O)c1ccccc1Nc1nc(Nc2ccc(N3CCOCC3)cc2OC)ncc1Cl`, which outcome (library stock 2 mM) is on record?
Answer: inactive; censored for cell count

Question: And the outcome (library stock 10 mM)?
Answer: inactive; censored for cell count

Question: And the z-score [1]?
Answer: -0.243 (inactive)

Question: What about the z-score [2] of the same molecule?
Answer: -0.00453 (inactive)

Question: What about the cell count [1] of the same molecule?
Answer: 6320

Question: What about the cell count [2] of the same molecule?
Answer: 5260

Question: For `COc1cc(N2CCOCC2)ccc1Nc1ncc(F)c(Nc2ccccc2NS(C)(=O)=O)n1`, which z-score [1] is on record?
Answer: -0.351 (inactive)

Question: What about the z-score [2] of the same molecule?
Answer: -0.312 (inactive)

Question: And the z-score [3]?
Answer: 0.0927 (inactive)

Question: What about the z-score [4] of the same molecule?
Answer: 3.16 (active)

Question: What about the cell count [1] of the same molecule?
Answer: 5830

Question: And the cell count [2]?
Answer: 5470

Question: What about the cell count [3] of the same molecule?
Answer: 5120

Question: What about the cell count [4] of the same molecule?
Answer: 1690

Question: For `CCC(O)/C=C/C=O` (stereo unspecified), which z-score is on record?
Answer: 0.341 (inactive)

Question: And the cell count?
Answer: 4950

Question: Which z-score [1] does the source give for `O=C1C(=Cc2cn(-c3ccccc3)nc2-c2ccc(OCc3ccc(Cl)cc3)cc2)SC(=S)N1CCS(=O)(=O)O` here?
Answer: 0.0314 (inactive)

Question: What about the z-score [2] of the same molecule?
Answer: 0.372 (inactive)

Question: And the z-score [3]?
Answer: -0.323 (inactive)

Question: And the z-score [4]?
Answer: -0.219 (inactive)

Question: What about the cell count [1] of the same molecule?
Answer: 5380

Question: And the cell count [2]?
Answer: 4640

Question: And the cell count [3]?
Answer: 5180

Question: What about the cell count [4] of the same molecule?
Answer: 4960

Question: For `c1ccc(Nc2nc3c(s2)CCCc2[nH]ncc2-3)nc1`, which z-score [5] is on record?
Answer: -0.0827 (inactive)

Question: What about the z-score [6] of the same molecule?
Answer: -0.00166 (inactive)

Question: And the z-score [7]?
Answer: -0.105 (inactive)

Question: And the z-score [4]?
Answer: 0.335 (inactive)

Question: And the cell count [5]?
Answer: 6250

Question: What about the cell count [6] of the same molecule?
Answer: 5830

Question: And the cell count [7]?
Answer: 6080

Question: What about the cell count [4] of the same molecule?
Answer: 5550

Question: For `CC(C)C1C(=O)NC(CCCN=C(N)N)C(=O)NCC(=O)NC(CC(=O)O)C(=O)NC(Cc2ccccc2)C(=O)N1C` (stereo unspecified), which z-score [1] is on record?
Answer: 0.68 (inactive)

Question: And the z-score [2]?
Answer: 0.227 (inactive)

Question: And the z-score [3]?
Answer: 0.518 (inactive)

Question: And the z-score [4]?
Answer: 5.23 (active)

Question: What about the cell count [1] of the same molecule?
Answer: 5020

Question: And the cell count [2]?
Answer: 5060

Question: And the cell count [3]?
Answer: 4260

Question: And the cell count [4]?
Answer: 1780

Question: For `NC(=O)C1CSSCCC(=O)NC(CCCCN=C(N)N)C(=O)NCC(=O)NC(CC(=O)O)C(=O)NC(Cc2c[nH]c3ccccc23)C(=O)N2CCCC2C(=O)N1` (stereo unspecified) ([Mpa][hArg]GDWPC-NH2; disulfide 1-7; configuration not given here), which z-score [5] is on record?
Answer: -0.201 (inactive)

Question: And the z-score [6]?
Answer: -0.18 (inactive)

Question: What about the z-score [7] of the same molecule?
Answer: -0.38 (inactive)

Question: And the z-score [4]?
Answer: -0.0485 (inactive)

Question: What about the cell count [5] of the same molecule?
Answer: 5770

Question: What about the cell count [6] of the same molecule?
Answer: 5930

Question: And the cell count [7]?
Answer: 6620

Question: And the cell count [4]?
Answer: 5820

Question: For `CCCCC[C@H](O)/C=C/[C@@H]1[C@@H](C/C=C\CCCCOC)[C@@H](O)C[C@H]1O`, which z-score is on record?
Answer: -0.514 (inactive)

Question: And the cell count?
Answer: 5540

Question: What does the source list for `CCCCC[C@@H](O)[C@H]1C(=O)O[C@H](C)[C@@H](O)/C=C/C=C/C=C/C=C/C=C(\C)[C@@H](O)C[C@H](O)C[C@H](O)C[C@H](O)C[C@H](O)C[C@H](O)C[C@@H]1O`?
Answer: z-score: 0.375 (inactive); cell count: 5780

Question: With `Cc1cc(-c2ccccc2)nc2cc(C(=O)Nc3cccc(O)c3)nn12` as the molecule, how does the z-score [1] read?
Answer: 0.0171 (inactive)

Question: What about the z-score [2] of the same molecule?
Answer: 0.0308 (inactive)

Question: And the z-score [3]?
Answer: -0.473 (inactive)

Question: And the z-score [4]?
Answer: -0.672 (inactive)

Question: What about the cell count [1] of the same molecule?
Answer: 5500

Question: What about the cell count [2] of the same molecule?
Answer: 5070

Question: And the cell count [3]?
Answer: 5150

Question: And the cell count [4]?
Answer: 5110

From PubChem BioAssay AID1645838 (ICCB-Longwood Screening Facility, Harvard Medical School, 2021)
